Out of some 16,000 compounds screened, about 5,700 (36%) were called active. Roughly 24% stayed inconclusive and do not appear here. Some of the results follow. Values without a mark were called inactive. Calls follow the shape of the dose curve; as a rule, active = well fitted curve in the direction sought with a large enough effect; inconclusive = small, poorly fitted or top-dose-only effect, or effect the other way; inactive = no such curve, though single readings can be large or run the other way.
These compounds were tested against Cytochrome P450 1A2 (Homo sapiens) (UniProt P05177) (assay: Cytochrome panel assay with activity outcomes). Conditions: recombinant CYP, pro-luciferin dealkylation, luminescence, p450-cyp1a2; series mostly up to 57.1 µM; activity, negative = inhibition: at the top concentration.
Sequence of Cytochrome P450 1A2 (Homo sapiens) (P05177 whole entry, looked up): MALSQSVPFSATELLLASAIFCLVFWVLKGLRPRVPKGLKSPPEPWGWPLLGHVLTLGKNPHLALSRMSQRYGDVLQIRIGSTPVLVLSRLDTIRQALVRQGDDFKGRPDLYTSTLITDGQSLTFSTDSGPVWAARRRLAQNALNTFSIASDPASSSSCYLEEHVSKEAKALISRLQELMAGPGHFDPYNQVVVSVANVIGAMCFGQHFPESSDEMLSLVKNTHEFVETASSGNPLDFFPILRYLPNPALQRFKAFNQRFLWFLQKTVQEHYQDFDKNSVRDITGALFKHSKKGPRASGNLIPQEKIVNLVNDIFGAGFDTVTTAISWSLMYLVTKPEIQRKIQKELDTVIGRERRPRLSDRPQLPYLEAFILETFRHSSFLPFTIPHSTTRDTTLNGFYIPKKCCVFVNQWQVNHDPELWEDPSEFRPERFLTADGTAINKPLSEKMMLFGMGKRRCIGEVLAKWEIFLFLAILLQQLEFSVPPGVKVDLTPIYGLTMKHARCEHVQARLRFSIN
In the case of CC1(C)CCC=[N+]1[O-], the “activity, negative = inhibition” value is reported as -0.975%. CCN1C(=O)[C@H]2[C@H]3[C@H](O)[C@H](O)C/C(=N/OCC(C)C)[C@H]3CC[C@@H]2C1=O showed an activity, negative = inhibition of -1.29% [at 11.4 µM]. For COc1ccc(C(=O)NC(C)c2cc(OC)c(OC)cc2Br)cc1 (centres undefined), the AC50 was 14.1 µM (active). For CC(C)OP(=O)(OC(C)C)C(NC(=O)c1ccc(Br)cc1)c1ccccc1 (centres undefined), the AC50 was “inactive”. In the case of Cc1cccc(OCC(=O)N/N=C\C=C\c2ccc3c(c2)OCO3)c1C, the AC50 is reported as 5.01 µM (active). Clc1ccccc1-c1nc(NCCN2CCOCC2)c2ccccc2n1 was tested, and the AC50 was 12.6 µM (active). For CNC(=O)CCc1nc(-c2ccc(C(C)(C)C)cc2)no1, the AC50 was 6.31 µM (active). With C/C(CC(=O)NC1CCCC1)=N\NC(=O)Cc1cccs1 the AC50 was “inactive”. With CNC(=O)[C@@H]1O[C@@H](n2cnc3c(NCc4ccc(N)cc4)ncnc32)[C@@H](O)[C@H]1O the “activity, negative = inhibition” value was 1.3%. For COc1cc(COc2cc(N)c(Cl)cc2C(=O)CCC2CCN(CCNS(C)(=O)=O)CC2)cc(OC)c1, the “activity, negative = inhibition” value was -11.5%. Cc1ccc(C(=O)NC(=S)Nc2cccc3nsnc23)cc1 was tested, and the “activity, negative = inhibition” value was 5.9%. C[C@@H]1NC(=O)C/C=C\[C@@H](C)[C@@H]2C=C[C@H](O)[C@@H](COC(=O)[C@H](C)NC(=O)C/C=C\[C@@H](C)[C@@H]3C=C[C@H](O)[C@@H](COC1=O)O3)O2 was tested, and the activity, negative = inhibition was -3.28% [at 11.4 µM]. In the case of C=C(CC1([C@@H](NP(=O)(c2ccccc2)c2ccccc2)[C@H]2C[C@@H]2CCCC)CC1)c1ccccc1, the “activity, negative = inhibition” value is reported as -15.8%. In the case of Cc1csc(NC(=O)CNS(=O)(=O)c2cccs2)n1, the AC50 is reported as 12.6 µM (active). With CCC(=O)N1CCN(c2ccc(NC(=O)c3cccs3)cc2)CC1 the “activity, negative = inhibition” value was -9.21%. With CO[C@@H]1/C=C\CC(=O)N[C@@H](C)C(=O)OC[C@@H](OC)[C@H](C)CCCC(=O)OC[C@H]1C the activity, negative = inhibition was 0.281% [at 11.4 µM]. Cc1sc(NC(=O)c2ccccc2)c(C(=O)NCCN(C)C)c1C was tested, and the AC50 was 11.2 µM (active). c1nc(N2CCNCC2)c2cc(-c3ccc4c(c3)OCO4)ccc2n1 was tested, and the AC50 was 2 µM (active). COCc1nnc(NC(=O)CSc2ccc(C)cc2)s1 was tested, and the AC50 was 12.6 µM (active). With O=C(NCC1COc2ccccc2O1)C1CCN(S(=O)(=O)c2cccc3nsnc23)CC1 (centres undefined) the “activity, negative = inhibition” value was -7.72%. Cc1cccc(NC(=S)N(CCc2nc3cc(C)c(C)cc3[nH]2)Cc2cccnc2)c1 was tested, and the AC50 was 14.1 µM (active). With CCCCc1n[nH]c2c1/C(=N/O)CC(c1ccccc1)C2 (centres undefined) the AC50 was 0.398 µM (active). Cc1cc(C)c(NC(=O)C2CCCN2C)c(C)c1 (centres undefined) was tested, and the “activity, negative = inhibition” value was -11.5%. With CC(C)(C)n1nc(-c2ccc(Cl)cc2)c2c(N)ncnc21 the AC50 was 1 µM (active). With O=C(c1ccncc1)N1CCC2(CC1)CN(c1ccc(-c3ccccc3)cc1)C2 the “activity, negative = inhibition” value was -10.2%. In the case of CCN(CC)S(=O)(=O)c1ccc(OC)c(NC(=O)CSc2ccccc2)c1, the AC50 is reported as 15.8 µM (active). For CCCCNc1cc(=O)oc2ccccc12, the AC50 was 0.708 µM (active). In the case of O=C(O)[C@@H]1[C@@H]2C[C@H]([C@@H](Br)[C@H]2N2C(=O)CCC2=O)[C@@H]1C(=O)O, the activity, negative = inhibition is reported as -15.8% [at 2.29 µM]. In the case of COc1ccccc1CNc1cc(-c2cccnc2)ncn1, the AC50 is reported as 1 µM (active). Cc1ccc(NS(=O)(=O)c2ccccc2Cl)c2c1CC(C)(C)O2 was tested, and the AC50 was 1.26 µM (active). With CCOC(=O)c1cccc(C(=O)OCC)n1 the AC50 was 12.6 µM (active). CN(C)c1ccc(-c2cncnc2-n2ccnc2)cc1 was tested, and the AC50 was 2.51 µM (active). For CCOC(=O)[C@H](N)/C=C(\C)CP(=O)(O)O, the “activity, negative = inhibition” value was -17.3%. In the case of CN(C)C[C@H]1CCC[C@@H](CN(C)C)C1=O, the “activity, negative = inhibition” value is reported as -12.2% [at 11.4 µM]. In the case of COC(=O)\C(C(C)=O)=C(/C=C/C=C/C=C/N(C)C)N(C)C, the “activity, negative = inhibition” value is reported as -20.9%. For c1cc(CNCCCN2CCOCC2)ccn1, the “activity, negative = inhibition” value was -3%. CCOc1ccc(CC(=O)Nc2sc(Cc3ccccc3)c(C)c2C(N)=O)cc1OCC was tested, and the “activity, negative = inhibition” value was -26.8%. For COC(=O)[C@@H]1C[C@H]1[C@@H](NC(=O)c1ccccc1)c1ccccc1, the AC50 was 5.01 µM (active). In the case of COc1cc(/C=C(\C#N)C(=O)c2ccc(O)c(O)c2)cc(I)c1O, the AC50 is reported as 15.8 µM (active). With Cc1noc(C)c1-c1cncnc1NC1CC1 the “activity, negative = inhibition” value was -12.4%. In the case of COc1cccc(-c2nccc(NCc3cnc(C)cn3)n2)c1, the AC50 is reported as 0.501 µM (active). For Cc1ccc(S(=O)(=O)N[C@@H](CCc2ccccc2)CC(=O)C(C)(C)C)cc1, the activity, negative = inhibition was 2.3% [at 11.4 µM]. Nc1ccc(S(=O)(=O)c2ccc(NC(=O)c3cccnc3)cc2)cc1 gave an activity, negative = inhibition of -21.1% [at 2.29 µM]. For O=C(CCc1ccccc1)Nc1nncs1, the AC50 was 10 µM (active). For O=C(NNC(=O)c1ccccc1-n1cccc1)c1ccccc1, the “activity, negative = inhibition” value was -15%. For O=C(O)C1CCN(c2c([N+](=O)[O-])cc(C(F)(F)F)cc2[N+](=O)[O-])CC1, the “activity, negative = inhibition” value was -12.7%. In the case of O=C(CSc1nnc(-c2ccco2)n1-c1ccccc1)NCc1ccco1, the “activity, negative = inhibition” value is reported as -13.4%. For Cc1ccc(C(=O)N/N=C/c2ccc(S(=O)(=O)O)o2)c(Cl)c1, the “activity, negative = inhibition” value was 2.08%. With N#C/C(=C\c1cccs1)C(=O)NCC1CCCO1 (centres undefined) the AC50 was 12.6 µM (active). For Cc1ccc(C(=O)c2cn[nH]c2-c2cc(Cl)ccc2O)cc1, the AC50 was 14.1 µM (active). O=C1C(Cl)=C(Sc2nnc3c4ccccc4c4ccccc4c3n2)C(=O)c2ccccc21 was tested, and the AC50 was 0.398 µM (active). For CC(=O)COC(=O)CCc1nc2ccccc2[nH]c1=O, the AC50 was 6.31 µM (active). CC1(C)CCCN(C(=O)N2c3ccccc3Sc3ccccc32)C1 was tested, and the “activity, negative = inhibition” value was -13.2%. In the case of Cn1c(=O)c2c(ncn2CC(COCc2ccccc2Cl)OCc2ccccc2Cl)n(C)c1=O (centres undefined), the “activity, negative = inhibition” value is reported as -8.25%. In the case of CCCCn1c(NCc2ccccc2NS(=O)(=O)c2ccc(C)cc2)nc2ccccc21, the “activity, negative = inhibition” value is reported as 4.94%. With CCOC(=O)C1=C(C)NC(C)=C(C(=O)OCC)C1c1sccc1C the AC50 was 5.01 µM (active). For O=C1c2ccccc2C(=O)N1Cc1cc(-c2ccccc2Cl)no1, the AC50 was 0.794 µM (active). For O=C(O)C1(C(=O)O)CCN(S(=O)(=O)c2ccccc2)CC1, the activity, negative = inhibition was 13.9% [at 2.29 µM]. CN(C)[C@H]1C(=O)C(C(=O)NCN2CCCC2)=C(O)[C@]2(O)C(=O)C3=C(O)c4c(O)cccc4[C@@](C)(O)[C@H]3C[C@@H]12 gave an activity, negative = inhibition of -13.9% [at 25.6 µM].
% is scaled to controls: 0 for no effect and ±100 for the full control effect.
